Assay outcomes (PubChem BioAssay)
cytoskel mod: alters cytoskeleton assembly in HUVEC cells; 0.18% of 91,000 active; AID 836; inhibition, % at 2 µM; HUVEC TNFa F-actin phalloidin imaging, high content;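 active = inhibition above the batch mean plus 3 SD and confirmed as a hit by visual image inspection, cut at about 30% in these data, passing the limit was not always enough; inconclusive = above the inhibition threshold but rejected on visual inspection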
E-sel TNF inh: TNF alpha driven E-selectin expression inhibition. AID 1246. HUVEC TNFa-induced E-selectin immunofluorescence, high content. inhibition, % at 2 µM. 0.71% of 120,000 active;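 active = inhibition above the batch mean plus 3 SD, and confirmed as a hit on visual image review, cut at about 43% in these data; inconclusive = passes the inhibition cutoff but fails visual image review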;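 note: 0% = TNF-stimulated DMSO wells and 100% = unstimulated control wells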
VCAM1 TNFa inh: reduces TNF alpha induced VCAM1 expression in HUVEC. inhibition, % at 2 µM. 0.48% of 95,000 active. HUVEC TNFa-induced VCAM-1 immunofluorescence, high-content imaging;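 active = inhibition above the batch mean plus 3 SD, with images confirmed as a hit by eye, cut at about 37% in these data; inconclusive = inhibition above that limit but hit not confirmed in images; inactive = inhibition not above that limit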;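 note: 0% = TNF-stimulated DMSO wells and 100% = unstimulated control wells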
HUVEC tox TNFa: HUVEC cytotoxicity counter-screen, TNF alpha stimulated; HUVEC TNFalpha-stimulated, Hoechst cell count, imaging; cell count reduction, % at 2 µM; 0.17% of 93,000 active; AID 848;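 active = cell count reduction exceeding the screen mean by over 5 SD, scaled to untreated wells per plate, cut at about 78% in these data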;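 note: cells counted after 24 h of TNF alpha exposure following the 1 h pretreatment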
An asterisk follows results filed as active; u = inconclusive; x = no result given. Compounds with a hit are over-represented: about 1.1% of the library has one in this group of screens.

SMILES	cytoskel mod	E-sel TNF inh	VCAM1 TNFa inh	HUVEC tox TNFa
N#Cc1nc(-c2ccco2)oc1N1CCOCC1	19	x	40*	-31
CCn1c(SCC(=O)NC(C)c2ccccc2)nc2ccccc21 (centres undefined)	-8	-27	63*	28
CCCOc1ccccc1C1CC(=O)Nc2cc3c(cc21)OCCO3 (centres undefined)	-22	-20	51*	62
Cc1ccc(-c2noc(CSc3nc(N)cc(N)n3)n2)cc1	35*	x	30	72
Cc1ccc2c(c1)C(c1ccc(F)cc1)N(C(=O)c1cc3ccccc3oc1=O)CC(=O)N2 (centres undefined)	x	95*	x	x
COc1ccc(-c2nnc3n2N=C(C)CS3)cc1	-1	30	5	-10
O=C(Nc1ccc2nsnc2c1)c1ccc2c(c1)OCO2	12	100*	29	29
COc1ccc(S(=O)(=O)Nc2cc3c(C(C)=O)c(C)oc3c3ccccc23)cc1	x	29	80*	41
CCNC(=S)NNC(=O)c1cc(C2CC2)nc2ccccc12	-17	-40	9	14
CCN(CC)c1ccc2c(c1)oc(=O)c1c(Cl)cc(=O)oc12	6	-28	-10	-8
O=C(Nc1ccccc1)N1CCn2c1nc1ccccc12	-2	-13	16	10
Cc1ccc(NS(=O)(=O)c2cc(C(=O)NCCSC3CCCCC3)ccc2C)cc1	48*	-12	8	-17
CCOC(=O)c1ccc(NC(=S)NCC(O)c2ccccc2)cc1 (centres undefined)	18	73*	-46	x
O=C(Nc1ccc(F)c(F)c1)c1ccc2c(c1)OCO2	7	x	-13	-17
CC(/C=N/NC(=O)c1cc(-c2ccc(Cl)cc2)nc2ccccc12)=C\c1ccco1	-2	3	80*	58
Cc1cccc(C)c1OCC(O)CN1CCC(CN2C(=O)c3cccc4cccc(c34)C2=O)CC1 (centres undefined)	4	-3	0	-12
C=C1C(=O)[C@@]23[C@H](O)C[C@@H]4C(C)(C)CC[C@H](O)[C@@]4(C)[C@@H]2CC[C@@H]1[C@H]3O	x	58*	x	x
N/C(=N\c1nc(CSc2ccc(Cl)cc2)cc(=O)[nH]1)Nc1cccc2ccccc12	9	70*	-5	-4
CCS(=O)(=O)c1ccc2oc(SCC(=O)NC3CCCC(C)C3C)nc2c1 (centres undefined)	2	0	6	-32
COC(=O)N/N=C/c1ccc(-c2cc(Cl)ccc2Cl)o1	x	-5	x	x
c1nc(NCCN2CCOCC2)c2c3c(sc2n1)CCCCC3	9	x	-14	-11
COC(=O)CC(NC(=O)c1ccc(C)cc1)c1ccccc1 (centres undefined)	10	-4	-9	-40
Cn1c(=N)n(CC(O)c2cccc3ccccc23)c2ccccc21 (centres undefined)	-14	x	43	83*
CCOC(=O)C(C)Oc1cccc2c(=O)n(CC(=O)Nc3cccc(OC)c3)ccc12 (centres undefined)	-18	67*	5	-14
N#Cc1ccsc1NC(=O)COC(=O)c1ccc2ccccc2c1	x	97*	x	x
SMILES	cytoskel mod	E-sel TNF inh	VCAM1 TNFa inh	HUVEC tox TNFa
C=CCNC(=O)C1CC(=O)N(c2ccc(OCC(=O)Nc3ccc(Cl)c(C(F)(F)F)c3)cc2)C1 (centres undefined)	-16	1	-11	-3
O=Cc1s/c(=N\S(=O)(=O)c2ccccc2)n(CCCCl)c1Cl	x	72*	x	x
Cc1cccc(Cn2c(C(=O)OC(C)C)cc3c2ccn3C)c1	3	-8	13	-12
C=CCNC(=O)/C=C/c1cccs1	x	94*	x	x
CCCOc1ccc(C(=O)C(CN2CCCC2)c2ccccc2)cc1 (centres undefined)	x	5	x	x
CC(=O)N[C@@H](Cc1c[nH]c2ccccc12)C(=O)OCC(=O)Nc1ccc(Cl)c(S(=O)(=O)N(C)C)c1	x	62*	x	x
COc1ccc(OC)c(NS(=O)(=O)c2ccc(N3CCCC3=O)cc2)c1	-9	x	41*	64
Cc1n[nH]c(=O)nc1NCc1ccccc1	-6	x	89*	77
Cc1nc2sc(C(c3ccc(Cl)cc3)N3CC(C)OC(C)C3)c(O)n2n1 (centres undefined)	27	10	36*	37
CC(=O)c1ccccc1NC(=O)Cn1c(=O)cnc2ccccc21	x	44	x	x
COCC(C)NC(=O)CSc1nc(-c2ccccc2)c(-c2ccccc2)o1 (centres undefined)	-3	-5	-5	-23
CCOC(=O)N1CCC(NC(=O)c2ccc(CS(=O)(=O)c3ccc(OC)cc3)o2)CC1	27	x	85*	-32
N#Cc1cc2c(nc1SCC(=O)N1CCCCC1)CCCCC2	-2	-28	7	-18
CCOc1ccc(-n2nc(C(=O)N3CCN(CC)CC3)c3ccccc3c2=O)cc1	-11	66*	-6	8
CCn1c(=O)cc(SCC(=O)N2CCN(C3CCCCC3)CC2)c2ccccc21	12	67*	25	-10
O=C(O)C1CCCCN1S(=O)(=O)c1ccc(Cl)s1 (centres undefined)	-12	7	4	-4
CC1CN(C(=O)CN2C(=O)NC3(CCCCCC3)C2=O)CC(C)O1 (centres undefined)	14	4	2	-10
COc1ccc(-c2ccc(C(=S)N3CCN(C(C)=O)CC3)o2)cc1	-5	64*	-10	10
CCCCOc1ccc(C(=O)C(CN2CCOCC2)c2ccccc2)cc1 (centres undefined)	14	22	41	-20
O=C(NCc1nc(-c2ccccc2)no1)c1ccc2c(c1)OCO2	6	100*	-5	-7
CCOC(=O)n1c(=O)[nH]c2ccc(Br)cc21	x	-16	x	x
CCN(C(=O)CCS(=O)(=O)c1ccc(Br)cc1)c1ccc2c(c1)OCO2	x	96*	x	x
CCOC(=O)N1CCN(C(=S)NC(=O)c2cncc(Br)c2)CC1	x	89*	x	x
O=C(Nc1ccc(-c2nc3cccnc3s2)cc1)c1ccc(Br)o1	-17	100*	11	-34
O=C(NC1CC1)c1ccc(S(=O)(=O)NCC2CCCCC2)cc1	55*	-5	51*	53
SMILES	cytoskel mod	E-sel TNF inh	VCAM1 TNFa inh	HUVEC tox TNFa
Cc1ccc(S(=O)(=O)Cc2ccc(C(=O)OCc3ccccc3)cc2)cc1	9	4	9	0
COc1cccc(Nc2nc(C)cc(C)c2C#N)c1	2	-7	-6	-16
O=C(CCCCCN1C(=O)c2ccccc2C1=O)Nc1nccs1	-4	7	50*	69
C/C(=N\Nc1cc(-c2ccccc2)nc(-c2ccccc2)n1)c1ccc(O)c(C)c1	x	80*	x	x
Cc1cc(C)cc(N(C(=O)c2cccs2)C2C=CS(=O)(=O)C2)c1 (centres undefined)	x	-5	x	x
Cc1ccc(C(=O)OCC(=O)N2CCc3ccccc32)cc1	18	-6	-8	-4
N#Cc1c(N)nc(SCC(=O)NCc2ccc3c(c2)OCO3)c(C#N)c1-c1cccs1	60*	21	1	-17
Cc1cc(NC(=O)CSc2nc(-c3cccs3)cc(C(F)(F)F)n2)no1	-10	-13	53*	21
COc1ccc2c(c1)CCc1c(C(=O)N3CC4(C)CC3CC(C)(C)C4)noc1-2 (centres undefined)	-21	17	91*	8
CCOc1nc(-c2ccccc2Cl)ccc1C#N	-16	-50	22	-64
CC12CN3CCN(CC(C3)/C1=N\NC(=O)Nc1cccc(Cl)c1)C2	x	-7	x	x
CCOC(=O)C(C)Oc1cccc2c(=O)n(CC(=O)Nc3ccc4c(c3)OCCO4)ccc12 (centres undefined)	-5	x	3	-3
Cc1c(Cl)cnc(NC(=O)COC(=O)c2nn(C)c(=O)c3ccccc23)c1Cl	x	64*	x	x
CS(=O)(=O)N1CCc2cc(NC(=O)c3ccc(Cl)cc3Cl)ccc21	x	-21	x	x
